PubChem BioAssay (NCI)
About 79,000 compounds went through this panel and 15% of them were active in at least one assay; those are over-represented in the sample as a whole. Activity calls are given as the source filed them. Cut-off read from the data, not from the text of the source: active = growth inhibition above about 70%; inactive = the rest.

Key:
[1] = NCI Yeast Anticancer Drug Screen. Data for the rad52 strain (AID 147);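 note: 0% = growth of vehicle-treated control cultures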; conditions: S. cerevisiae rad52 mutant growth inhibition, stronger effect = higher value
How it was run: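 Read-out: growth inhibition versus vehicle-treated controls. Cells were a DNA repair-deficient yeast strain treated with compounds.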

[2] = NCI Yeast Anticancer Drug Screen. Data for the wt1 strain (AID 149);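 note: 0% = growth of vehicle-treated wt1 cultures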; conditions: S. cerevisiae wt1 strain (SPY 50644) growth inhibition, stronger effect = higher value
How it was run: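 wt1 yeast, compound-treated; % growth inhibition vs vehicle control.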

[3] = NCI Yeast Anticancer Drug Screen. Data for the rad50EPP+ strain (AID 151);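 note: 0% = growth of vehicle-treated control cultures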; conditions: S. cerevisiae rad50 mutant strain, stronger effect = higher value
How it was run: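 Growth inhibition read against vehicle controls in rad50EPP+ yeast, a strain altered in DNA damage repair, after compound exposure.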

[4] = NCI Yeast Anticancer Drug Screen. Data for the mgt1 strain (AID 153); conditions: S. cerevisiae mgt1 mutant growth inhibition, stronger effect = higher value
How it was run: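 mgt1 yeast grown with test compound; read-out is growth inhibition versus vehicle-treated cultures.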

[5] = NCI Yeast Anticancer Drug Screen. Data for the rad50 strain (AID 155);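 note: 0% = growth of vehicle-only cultures of the same strain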; conditions: S. cerevisiae rad50 strain growth inhibition, stronger effect = higher value
How it was run: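 Genetically altered yeast (DNA repair pathway); compound treatment; growth inhibition vs vehicle ctrl.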

[6] = NCI Yeast Anticancer Drug Screen. Data for the mec2-1 strain (AID 157); conditions: S. cerevisiae mec2-1 strain, stronger effect = higher value
How it was run: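 Yeast mec2-1 mutant treated with compound. Readout: growth inhibition vs vehicle controls.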

[7] = NCI Yeast Anticancer Drug Screen. Data for the rad14 strain (AID 159);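 note: 0% = growth of vehicle-treated control cultures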; conditions: S. cerevisiae rad14 strain growth inhibition, stronger effect = higher value
How it was run: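 Test compounds were applied to a repair-deficient yeast strain. Its growth was then compared with that of cultures given vehicle alone, and inhibition was expressed relative to those controls.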

[8] = NCI Yeast Anticancer Drug Screen. Data for the sgs1 mgt1 strain (AID 161);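 note: 0% = growth of cultures given vehicle only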; conditions: S. cerevisiae sgs1 mgt1 strain, at 50.0 µM, stronger effect = higher value
How it was run: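 Mutant yeast exposed to compound; growth scored against vehicle-only wells.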

[9] = NCI Yeast Anticancer Drug Screen. Data for the CLN2oe strain (AID 163);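 note: 0% = growth of vehicle-only control cultures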; conditions: S. cerevisiae CLN2oe strain, stronger effect = higher value
How it was run: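 Read-out: yeast growth inhibition, expressed relative to vehicle-only controls. The strain bears an engineered cell-cycle alteration.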

[10] = NCI Yeast Anticancer Drug Screen. Data for the cln2 rad14 strain (AID 165);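 note: 0% = growth equal to vehicle treated cultures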; conditions: S. cerevisiae cln2 rad14 strain, at 50.0 µM, stronger effect = higher value
How it was run: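 cln2 rad14 yeast strain; compound exposure; growth inhibition read vs vehicle controls.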

[11] = NCI Yeast Anticancer Drug Screen. Data for the bub3 strain (AID 167); conditions: S. cerevisiae bub3 mutant strain, stronger effect = higher value
How it was run: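 Yeast carrying a defined mutation is treated with each compound, and growth is compared with that of vehicle-exposed cells to give inhibition.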

[12] = NCI Yeast Anticancer Drug Screen. Data for the wt2 strain (AID 169);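 note: 0% = growth of vehicle-treated yeast cultures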; conditions: S. cerevisiae wt2 strain growth inhibition, stronger effect = higher value
How it was run: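 Read-out: growth inhibition versus vehicle-treated control cultures after compound exposure of the yeast strain.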

[13] = NCI Yeast Anticancer Drug Screen. Data for the sgs1 strain (AID 173);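 note: 0% = growth of vehicle-only control cultures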; conditions: S. cerevisiae sgs1 mutant, stronger effect = higher value
How it was run: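 Read-out: yeast growth inhibition relative to vehicle controls, following compound exposure of a strain with a defined DNA repair/cell cycle alteration.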

[14] = NCI Yeast Anticancer Drug Screen. Data for the mlh1 rad18 strain (AID 175); conditions: S. cerevisiae mlh1 rad18 strain growth inhibition; at 50.0 µM; stronger effect = higher value
How it was run: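 Yeast w/ defined DNA-repair lesions; compound exposure; growth vs vehicle controls → % inhibition.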

[15] = NCI Yeast Anticancer Drug Screen. Data for the rad18 strain (AID 177); conditions: S. cerevisiae rad18 mutant growth inhibition, stronger effect = higher value
How it was run: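 Readout: growth inhibition vs vehicle controls. Cells: genetically altered yeast strain, DNA repair defect.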

[16] = NCI Yeast Anticancer Drug Screen. Data for the mlh1 strain (AID 171);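 note: 0% = growth of vehicle-treated control cultures of the same strain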; conditions: S. cerevisiae mlh1 strain growth inhibition, stronger effect = higher value
How it was run: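 Read-out: growth inhibition versus vehicle controls. Strain: engineered yeast with a defined DNA repair or cell cycle defect, compound-treated.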

Measured: growth inhibition

COc1cc(NCc2ccc3nc(N)nc(N)c3c2C)cc(OC)c1OC
inactive: [1]; at 1.2 µM 1% | [1]; at 3.7 µM 5% | [1]; at 11.0 µM 17% | [1]; at 33.0 µM 37% | [1]; at 100.0 µM 68% | [2]; at 1.2 µM -1% | [2]; at 3.7 µM -4% | [2]; at 11.0 µM -6% | [2]; at 33.0 µM -7% | [2]; at 100.0 µM 1% | [3]; at 1.2 µM -5% | [3]; at 3.7 µM -4% | [3]; at 11.0 µM -4% | [3]; at 33.0 µM 6% | [3]; at 100.0 µM 27% | [4]; at 1.2 µM -3% | [4]; at 3.7 µM -6% | [4]; at 11.0 µM -7% | [4]; at 33.0 µM -7% | [4]; at 100.0 µM 37% | [5]; at 1.2 µM -3% | [5]; at 3.7 µM -3% | [5]; at 11.0 µM 7% | [5]; at 33.0 µM 28% | [5]; at 50.0 µM -7.65% | [6]; at 1.2 µM -4% | [6]; at 3.7 µM 8% | [6]; at 11.0 µM 39% | [6]; at 50.0 µM 54.6% | [7]; at 1.2 µM -2% | [7]; at 3.7 µM -6% | [7]; at 11.0 µM -8% | [7]; at 33.0 µM -5% | [7]; at 100.0 µM 43% | [8] 0.6% | [9]; at 1.2 µM -8% | [9]; at 3.7 µM -18% | [9]; at 11.0 µM -17% | [9]; at 33.0 µM -16% | [9]; at 100.0 µM 30% | [10] -1.2% | [11]; at 1.2 µM -13% | [11]; at 3.7 µM -15% | [11]; at 11.0 µM -15% | [11]; at 33.0 µM -24% | [11]; at 50.0 µM -46.8% | [11]; at 100.0 µM 43% | [12]; at 1.2 µM -4% | [12]; at 3.7 µM -5% | [12]; at 11.0 µM -7% | [12]; at 33.0 µM -2% | [12]; at 100.0 µM 46% | [13]; at 1.2 µM -2% | [13]; at 3.7 µM -2% | [13]; at 11.0 µM 5% | [13]; at 33.0 µM 22% | [14] -74.6% | [15]; at 1.2 µM -6% | [15]; at 3.7 µM -2% | [15]; at 11.0 µM 1% | [15]; at 33.0 µM 20%
active: [5]; at 100.0 µM 78% | [6]; at 33.0 µM 82% | [6]; at 100.0 µM 95% | [13]; at 100.0 µM 75% | [15]; at 100.0 µM 77%

O=NN(CCCl)C(=O)NCCCl
active: [3]; at 100.0 µM 76%
inactive: [1]; at 1.2 µM 0% | [1]; at 3.7 µM 1% | [1]; at 11.0 µM 6% | [1]; at 33.0 µM 13% | [1]; at 100.0 µM 51% | [2]; at 1.2 µM -1% | [2]; at 3.7 µM -2% | [2]; at 11.0 µM -1% | [2]; at 33.0 µM 0% | [2]; at 100.0 µM -16% | [3]; at 1.2 µM -3% | [3]; at 3.7 µM -1% | [3]; at 11.0 µM 5% | [3]; at 33.0 µM 30% | [4]; at 1.2 µM -3% | [4]; at 3.7 µM -2% | [4]; at 11.0 µM 0% | [4]; at 33.0 µM 2% | [4]; at 100.0 µM 3% | [5]; at 1.2 µM 0% | [5]; at 3.7 µM 0% | [5]; at 11.0 µM 6% | [5]; at 33.0 µM 15% | [5]; at 50.0 µM 35.6% | [5]; at 100.0 µM 53% | [6]; at 1.2 µM -2% | [6]; at 3.7 µM 0% | [6]; at 11.0 µM 1% | [6]; at 33.0 µM 4% | [6]; at 50.0 µM -4.3% | [6]; at 100.0 µM 15% | [7]; at 1.2 µM -2% | [7]; at 3.7 µM 1% | [7]; at 11.0 µM 3% | [7]; at 33.0 µM 3% | [7]; at 100.0 µM 11% | [8] 6.75% | [9]; at 1.2 µM -10% | [9]; at 3.7 µM -5% | [9]; at 11.0 µM -6% | [9]; at 33.0 µM -5% | [9]; at 100.0 µM 0% | [10] 2.3% | [11]; at 1.2 µM 2% | [11]; at 3.7 µM -2% | [11]; at 11.0 µM 0% | [11]; at 33.0 µM -6% | [11]; at 50.0 µM -10.8% | [11]; at 100.0 µM 3% | [12]; at 1.2 µM -3% | [12]; at 3.7 µM -3% | [12]; at 11.0 µM -3% | [12]; at 33.0 µM 0% | [12]; at 100.0 µM 3% | [16]; at 1.2 µM -1% | [16]; at 3.7 µM -2% | [16]; at 11.0 µM -2% | [16]; at 33.0 µM 1% | [16]; at 100.0 µM 8%
